For 5 compounds, composite z-score and z-score results are on record in PubChem BioAssay.

Structures are written as SMILES. Calls of active or inactive are those of the source. Unless noted, how the calls were made is not given here.

Test [1] can be described thus: anti-His antibody binders, primary screen, artefact control for SMM control protein annotation, biochemical, small-molecule microarray, 635 nm fluorescence (AID 1128).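 Further: score merges feature fluorescence with signal-to-noise for each printed compound spot.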 Conditions: anti-His Alexa647 antibody binding, higher = more signal.
In test [2] the test system is Human papillomavirus type 1a E7 protein (residues 1-88). Kind of test: HPV1a E7 small-molecule binders, primary screen, biochemical, small-molecule microarray, residues 1-88, 635 nm (AID 1129). Conditions: small-molecule microarray binding, fluorescence 635 nm; higher = more signal.
Test [3] concerns the target Focal adhesion kinase 1 (Homo sapiens) (UniProt Q05397). The experiment in a line: small-molecule microarray binders of FAK, primary screen, biochemical, 635/667 nm fluorescence, BSA, DTT (AID 1130).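 Further: composite of spot emission at 667 nm and signal to noise over triplicate slides.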 Conditions: PTK2 binding, 635 nm fluorescence, higher = more signal.
For test [4], the system named is Fibrinogen (Alexa647-labelled). The experiment in a line: fibrinogen binders on compound microarrays, profiling panel, artefact control for SMM control-protein annotation, biochemical, small-molecule microarray, 635/667 nm fluorescence (AID 1131).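 Further: z-score merges 667 nm fluorescence with per-spot signal-to-noise over triplicate slides.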 Conditions: fibrinogen-A647 binding fluorescence, higher = more signal.
Test [5] addresses Follistatin (Homo sapiens) (UniProt P19883). The experiment in a line: follistatin binders on small-molecule microarrays, primary screen, biochemical, small-molecule microarray, 635/667 nm fluorescence (AID 1132). Conditions: FST binding, 635 nm fluorescence, higher = more signal.
Test [6] has as its target Fibroblast growth factor 2 (Homo sapiens) (UniProt P09038). Kind of test: FGF2 binders on small-molecule microarrays, primary screen, biochemical, small-molecule microarray, 635/667 nm fluorescence (AID 1133). Conditions: small-molecule microarray binding, FGF2, fluorescence 635/667; higher = more signal.
Test [7] can be described thus: mitochondrial membrane potential change in A549 cells, profiling panel, cell-based, JC-1 fluorescence, basal, 24 h, 100 nL (AID 1138).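 Further: A549 lung adenocarcinoma cells under basal conditions with no added stimulus; test concentration not given here.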 Conditions: higher = more signal.
Another test relates to Lefty1. The experiment in a line: Lefty1 binders on small-molecule microarrays, primary screen, biochemical, small-molecule microarray, 635/667 nm fluorescence (AID 1139). Conditions: small-molecule microarray binding, fluorescence 635/667; higher = more signal.
Test [8] has as its system wheat germ agglutinin (Triticum aestivum), Alexa647-labelled. The experiment in a line: wheat germ agglutinin binders on compound microarrays, profiling panel, artefact control for SMM control-protein annotation, biochemical, small-molecule microarray, 635/667 nm fluorescence (AID 1140).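 Further: score merges 667 nm feature emission with signal to noise over triplicate slides.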 Conditions: WGA-A647 binding, 635 nm fluorescence, higher = more signal.
The target in test [9] is Luciferin 4-monooxygenase (Photinus pyralis) (UniProt P08659). The experiment in a line: firefly luciferase enzyme inhibitors, primary screen, biochemical, luminescence, purified enzyme, 2006 set (AID 1141).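 Further: cell-free assay with purified firefly luciferase at 100 ng per well in PBS; test concentration not given here.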 Conditions: SteadyGlo luminescence, 30 min, higher = more signal, called active from +8 up or from −8 down.
Chain of Luciferin 4-monooxygenase (Photinus pyralis) (P08659 whole entry, looked up): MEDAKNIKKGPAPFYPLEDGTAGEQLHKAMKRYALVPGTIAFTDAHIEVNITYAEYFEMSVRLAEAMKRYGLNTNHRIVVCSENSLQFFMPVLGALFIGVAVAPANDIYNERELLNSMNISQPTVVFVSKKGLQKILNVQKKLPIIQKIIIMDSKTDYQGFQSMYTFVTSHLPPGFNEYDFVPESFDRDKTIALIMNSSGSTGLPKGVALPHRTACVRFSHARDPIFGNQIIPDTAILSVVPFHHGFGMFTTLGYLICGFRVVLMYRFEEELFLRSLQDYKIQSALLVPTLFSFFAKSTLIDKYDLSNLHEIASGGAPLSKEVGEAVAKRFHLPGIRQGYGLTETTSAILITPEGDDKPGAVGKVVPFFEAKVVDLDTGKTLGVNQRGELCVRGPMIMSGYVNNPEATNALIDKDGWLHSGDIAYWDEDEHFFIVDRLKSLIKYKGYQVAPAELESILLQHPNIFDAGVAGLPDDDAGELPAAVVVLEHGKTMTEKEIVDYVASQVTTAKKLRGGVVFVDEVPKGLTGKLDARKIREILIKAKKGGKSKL
For test [10], the system named is Wnt5a (protein binding on small-molecule microarray). Kind of test: Wnt5a binders on small-molecule microarray, primary screen, biophysical, 635/667 nm fluorescence (AID 1142).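 Further: fluorescence read at 667 nm with signal to noise per printed feature.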 Conditions: 635 nm fluorescence, higher = more signal.
The nature of test [11]: cell viability in Huh7 cells, primary screen, cytotoxicity control for HCV replication inhibitor project, CellTiter-Glo luminescence, basal, 48 h (AID 1143).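 Further: Huh7 hepatoma cells carrying a hepatitis C replication reporter with no stimulus; test concentration not given here.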 Conditions: Huh7 HCV replicon, higher = more signal, called active from +8 up or from −8 down. (In general: Cellular ATP, detected with luciferase, serves as a proxy for viable cell number.)
Test [12] can be described thus: P. aeruginosa biofilm formation inhibitors, primary screen, PAO1 strain, BacTiter-Glo luminescence, LB-PBS (AID 1144). Conditions: 12 h, higher = more signal.
Test [13] is described as follows: CREB reporter modulators without forskolin, primary screen, cell-based, PC12, CRE-LacZ reporter, unstimulated (AID 1145). Conditions: no forskolin, luminescence, 4.5 h, higher = more signal, called active from +8 up or from −8 down.
Test [14] in a line: CREB reporter modulators under forskolin, primary screen, cell-based, PC12, CRE-LacZ reporter, forskolin-stimulated (AID 1146).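 Further: PC12 cells with 6xCRE LacZ reporter stimulated by forskolin 10 µM; beta-galactosidase reporter signal reflecting CREB driven transcription.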 Conditions: luminescence, 4.5 h, higher = more signal, called active from +8 up or from −8 down.
For test [15], the target named is Streptavidin (Streptomyces avidinii) (UniProt P22629). Kind of test: streptavidin binders on small-molecule microarray, primary screen, artefact control for SMM compound annotation, biophysical, 635/667 nm fluorescence (AID 1147).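 Further: signal reflects streptavidin binding to arrayed compounds as a control protein.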 Conditions: streptavidin binding, higher = more signal.
Chain of Streptavidin (Streptomyces avidinii) (P22629 whole entry, looked up): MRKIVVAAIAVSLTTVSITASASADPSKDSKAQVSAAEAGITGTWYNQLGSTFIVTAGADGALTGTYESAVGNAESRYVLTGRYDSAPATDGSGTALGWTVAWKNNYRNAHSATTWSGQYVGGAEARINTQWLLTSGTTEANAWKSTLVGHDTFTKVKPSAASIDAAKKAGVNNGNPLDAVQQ
Test [16] in a line: small-molecule binders of probe aInhba, primary screen, biochemical, small-molecule microarray, 635/667 nm fluorescence (AID 1148).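 Further: score merges 667nm spot fluorescence with signal-to-noise for antibody binding to printed compounds.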 Conditions: higher = more signal.
For test [17], the target named is Torsin-1A (Homo sapiens) (UniProt O14656). Kind of test: torsin A binders from cell lysate, primary screen, small-molecule microarray, wild-type, 635/667 nm (AID 1149). Conditions: COS7 hTOR1A-WT lysate, 635 nm fluorescence, higher = more signal.
Chain of Torsin-1A (Homo sapiens) (O14656 whole entry, looked up): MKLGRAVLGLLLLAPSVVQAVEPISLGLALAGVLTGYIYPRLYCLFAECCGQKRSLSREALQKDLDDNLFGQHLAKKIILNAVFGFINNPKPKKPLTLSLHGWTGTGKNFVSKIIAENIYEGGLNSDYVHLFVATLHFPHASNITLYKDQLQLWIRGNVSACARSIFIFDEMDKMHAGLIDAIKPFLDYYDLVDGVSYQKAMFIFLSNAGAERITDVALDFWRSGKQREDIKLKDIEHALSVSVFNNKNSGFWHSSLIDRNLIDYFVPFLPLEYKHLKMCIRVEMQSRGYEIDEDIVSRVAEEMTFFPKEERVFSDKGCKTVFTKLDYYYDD
Test [18] has the same target. Kind of test: small-molecule binders of mutant TOR1A in lysate, primary screen, cell lysate, small-molecule microarray, COS7 lysate, 635/667 nm fluorescence (AID 1150).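 Further: score pools 667 nm emission and signal to noise measuring lysate protein binding.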 Conditions: COS7 hTOR1A mutant lysate, 635 nm fluorescence, higher = more signal.
The test system of test [19] is Sonic hedgehog protein (Shh). The experiment in a line: small-molecule binders of Shh protein, primary screen, biochemical, small-molecule microarray, 635/667 nm fluorescence (AID 1151).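 Further: Shh protein binding to compounds spotted on small-molecule microarray slides; score combines spot fluorescence intensity with signal-to-noise across triplicate slides.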 Conditions: small-molecule microarray binding, 635 nm fluorescence; higher = more signal.

Chain of Focal adhesion kinase 1 (Homo sapiens) (Q05397 whole entry, looked up): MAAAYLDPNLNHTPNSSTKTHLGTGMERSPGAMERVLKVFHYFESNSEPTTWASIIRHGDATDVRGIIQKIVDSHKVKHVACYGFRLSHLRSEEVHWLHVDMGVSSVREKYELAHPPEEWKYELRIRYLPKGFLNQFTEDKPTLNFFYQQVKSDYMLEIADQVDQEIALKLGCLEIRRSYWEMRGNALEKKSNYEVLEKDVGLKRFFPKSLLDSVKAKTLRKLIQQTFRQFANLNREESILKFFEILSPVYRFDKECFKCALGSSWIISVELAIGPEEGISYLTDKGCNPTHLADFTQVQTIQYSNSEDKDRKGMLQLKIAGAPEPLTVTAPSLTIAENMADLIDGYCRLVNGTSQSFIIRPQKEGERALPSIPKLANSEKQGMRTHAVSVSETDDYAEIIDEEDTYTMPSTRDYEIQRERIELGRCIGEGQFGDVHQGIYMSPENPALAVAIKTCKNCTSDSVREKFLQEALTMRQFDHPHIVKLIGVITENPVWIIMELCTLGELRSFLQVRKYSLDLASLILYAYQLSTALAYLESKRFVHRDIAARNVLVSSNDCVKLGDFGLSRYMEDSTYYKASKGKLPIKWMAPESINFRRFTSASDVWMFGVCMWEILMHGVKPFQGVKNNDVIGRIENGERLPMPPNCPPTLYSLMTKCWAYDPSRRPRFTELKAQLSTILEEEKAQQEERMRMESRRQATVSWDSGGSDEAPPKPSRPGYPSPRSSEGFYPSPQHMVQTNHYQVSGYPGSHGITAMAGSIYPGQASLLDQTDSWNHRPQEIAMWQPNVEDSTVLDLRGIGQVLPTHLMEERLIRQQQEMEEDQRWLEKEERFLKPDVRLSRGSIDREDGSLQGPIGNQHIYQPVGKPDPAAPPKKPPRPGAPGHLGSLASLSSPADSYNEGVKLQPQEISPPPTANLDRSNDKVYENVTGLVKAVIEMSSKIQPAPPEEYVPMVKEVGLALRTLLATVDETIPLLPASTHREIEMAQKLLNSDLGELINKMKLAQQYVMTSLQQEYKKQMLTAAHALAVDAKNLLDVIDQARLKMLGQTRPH
Chain of Follistatin (Homo sapiens) (P19883 whole entry, looked up): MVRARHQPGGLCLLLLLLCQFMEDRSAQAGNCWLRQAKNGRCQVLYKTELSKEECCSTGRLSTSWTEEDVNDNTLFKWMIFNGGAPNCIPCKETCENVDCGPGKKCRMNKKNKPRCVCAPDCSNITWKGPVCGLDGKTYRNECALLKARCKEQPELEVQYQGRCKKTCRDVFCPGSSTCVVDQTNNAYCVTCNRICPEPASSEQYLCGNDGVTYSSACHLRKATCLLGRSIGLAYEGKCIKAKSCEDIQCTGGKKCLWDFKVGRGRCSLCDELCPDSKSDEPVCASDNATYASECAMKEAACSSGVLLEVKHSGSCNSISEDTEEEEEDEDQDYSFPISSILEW
Chain of Fibroblast growth factor 2 (Homo sapiens) (P09038 whole entry, looked up): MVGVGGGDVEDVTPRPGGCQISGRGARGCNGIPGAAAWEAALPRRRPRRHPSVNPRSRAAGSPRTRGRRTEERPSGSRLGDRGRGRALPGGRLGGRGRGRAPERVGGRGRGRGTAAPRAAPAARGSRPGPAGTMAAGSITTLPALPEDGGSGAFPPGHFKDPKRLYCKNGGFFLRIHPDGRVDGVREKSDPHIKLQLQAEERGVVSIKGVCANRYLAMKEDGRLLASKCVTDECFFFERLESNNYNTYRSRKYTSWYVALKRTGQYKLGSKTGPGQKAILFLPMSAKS

As for `C=C[C@@H](C)[C@@H](OC(=O)Nc1ccc(OC)cc1)c1ccc(O)c2ccccc12`, the composite z-score in test [1] was 0.305; in [2], 0.52; in [3], -0.209; in [4], 0.521; in test [5] it was 1.16; in [6], 1.22. Besides, the composite z-score was 0.676 with Lefty1; 0.449 in test [8]; -0.124 in test [10]; 0.0646 in test [15]; -0.154 in test [16]; 0.15 in the test with Torsin-1A (Homo sapiens) [17]. Further, the values for the composite z-score (with Torsin-1A (Homo sapiens) [18]; in [19]) were -0.0324 and 1.53, respectively. The z-score in test [7] is -1.38; in [9], -5.76 (inactive); in [11] it was -5.48 (inactive); in [12], -0.901 (inactive); in test [13], 0.758 (inactive); in [14], 0.999 (inactive).
With `COc1ccc([Si](C)(C)[C@@H]2[C@@H](CCO)O[C@]3(C(=O)N(Cc4ccccc4)c4ccc(N(C=O)c5ccccc5)cc43)[C@H]2C)cc1`, the composite z-score in test [1] is 1.24; in [2] it was 0.0244; in [3], -0.205; in test [4] it was 0.181; in test [5] it was 1.08; in test [6] it was 0.614. Besides, the composite z-score with Lefty1 was 0.497; in test [8] it was 0.467; in test [10] it was 0.155; in [15], -0.0047; in test [16] it was -0.0762; with Torsin-1A (Homo sapiens) [17], 0.353. For the same compound, the values for the composite z-score (with Torsin-1A (Homo sapiens) [18]; in [19]) were 0.188 and 1.26, respectively. Also, the z-score in test [7] is -0.276; in [9] it was -0.301 (inactive); in test [11], -5.23 (inactive); in test [12] it was -1.1 (inactive); in [13], 4.18 (inactive); in test [14], -0.336 (inactive).
With `Cc1c(NC(=O)/C(C#N)=C/C=C/c2ccccc2)c(=O)n(-c2ccccc2)n1C`, the composite z-score in [1] is 0.378; in test [2] it was 0.466; in test [3] it was -0.358; in [4], 0.68; in test [5], 0.58; in test [6] it was 0.366. For the same compound, the composite z-score in the test with Lefty1 came to 0.451; in [8] it was 0.343; in [10], 0.17; in test [15] it was 0.783; in test [16] it was 0.0018; with Torsin-1A (Homo sapiens) [17], 0.172. The composite z-score with Torsin-1A (Homo sapiens) [18] was 0.426; in [19], 0.522. For the same compound, the z-score in test [7] is -0.158; in [9] it was -5.86 (inactive); in [11], -0.328 (inactive); in test [12] it was 0.374 (inactive); in test [13], -0.967 (inactive); in [14], -0.733 (inactive).
Turning to `CN(C)CCCCCCNC(=O)[C@@H]1C[C@@H]2C(=O)N[C@@H](Cc3ccccc3)C(=O)N2[C@@H]1c1cccc(OCCO)c1`, the composite z-score in test [1] amounted to 2.13; in test [2], 1.05; in test [3], 1.81; in test [4], 0.105; in test [5] it was 0.699; in test [6], 0.886. In addition, the composite z-score was 0.729 with Lefty1; 0.346 in test [8]; 0.154 in test [10]; 0.0978 in [15]; -0.0209 in test [16]; 1.15 with Torsin-1A (Homo sapiens) [17]. The composite z-score with Torsin-1A (Homo sapiens) [18] was determined as 0.885; in test [19], 1.28. Further, the z-score was -0.37 in test [7]; -0.0196 (inactive) in test [9]; 0.59 (inactive) in test [11]; 0.0305 (inactive) in [12]; -0.122 (inactive) in [13]; -1.29 (inactive) in test [14].
Consider `NC(=O)[C@@]1(CCS(=O)(=O)c2ccccc2)N=C(c2ccc(OCCCO)cc2)O[C@H]1c1ccccc1`, for which the composite z-score is 2.14 in test [1]; 1.27 in [2]; 0.533 in test [3]; 1.02 in test [4]; 0.78 in test [5]; -0.507 in [6]. Also, the composite z-score in the test with Lefty1 is -0.0434; in test [8], 1.17; in [10], 0.211; in test [15] it was 0.856; in test [16], 0.0872; in the test with Torsin-1A (Homo sapiens) [17], 0.699. For the same compound, the composite z-score with Torsin-1A (Homo sapiens) [18] is 0.799; in test [19] it was -1.2. Also, the z-score in test [7] is -0.309; in [9], 0.155 (inactive); in test [11] it was -5.04 (inactive); in [12] it was 0.814 (inactive); in [13], 0.0451 (inactive); in test [14] it was -1.38 (inactive).
